Test results taken from PubChem BioAssay AID743279 (National Center for Advancing Translational Sciences (NCATS), 2014).
The campaign covered roughly 360,000 compounds. About 17,000 (4.7%) were called active. Another 5% or so got no clear call; they are omitted. The list comes from a sample in which actives are over-represented; it also holds similar structures and randomly drawn compounds. Values without a mark were called inactive. No stated cut-off is given here; in the data, active means activity change below about -50%; inconclusive means mostly about -30% to -49%; inactive means weaker than that.

Assay: qHTS for Inhibitors of Inflammasome Signaling: IL-1-beta AlphaLISA Primary Screen
Details: THP-1 LPS/ATP IL-1B secretion, 16 h; at 57.5 µM, stronger effect = lower value
Summary of the method: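 THP-1 cells pretreated 1 hr with compounds (up to 57.5 uM final), then stimulated with LPS (250 ng/mL final) plus ATP (1.25 mM final); secreted IL-1B measured by AlphaLISA after 16 hr, decreased signal indicating inhibition.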
On the % scale 0 is the no-effect control and ±100 the full control effect.

SMILES	activity change
CC1CCN(C2=NC(=O)/C(=C/c3cn[nH]c3-c3ccccc3)S2)CC1	-59.2% (active)
CCN1C(=O)[C@@H]2[C@@H]3CN(S(=O)(=O)c4ccccc4C)[C@@H](c4ccc(Cl)cc4)[C@@H]3C(=O)C[C@@H]2C1=O	-15.9%
Cc1cc(C)c2cc(C#N)c(N3CCNCC3)nc2c1	-29.2%
CCCCN1C(=O)C(CC(=O)NCc2cccs2)CC(C(=O)N2CCOCC2)=C1C (stereo not given)	34.2%
OC[C@@H]1CN(Cc2ccc3c(c2)OCO3)C[C@H](n2cnc3c(NCc4ccco4)ncnc32)O1	0.259%
O=C(NCC1CCCCC1)NCC1CCCCC1	5.16%
Cc1ccc(S(=O)(=O)N(C)C)cc1NC(=O)CN1c2cccc3cccc(c23)S1(=O)=O	12.6%
CC1CCN(C(=O)COC(=O)CCC(=O)c2cccs2)CC1	5.83%
O=C(Nc1cccc(NC(=O)c2cccc(F)c2)c1)c1ccccc1	15.3%
CN(C)C(=O)CCc1ccc2c3c([nH]c2c1)[C@]1(C)[C@@H](C(=O)N2CCCCC2)C[C@H](CC(=O)NCCC2=CCCCC2)C(=O)N1CC3	-30%
CC(=O)Nc1cc(-c2cccc(CO)c2)cn2c(-c3cccc(C(F)(F)F)c3)cnc12	-13.6%
CCOC(=O)c1oc2c(CN3CCN(C)CC3)c(O)ccc2c(=O)c1-c1ccc(Br)cc1	2.61%
CCOC(=O)c1cccc(NC(=O)CCn2nnc3ccccc32)c1	-9.21%
O=C(/C=C/c1ccc(N2CCOCC2)cc1)c1ccccc1	-239% (active)
Cc1cc(C)nc(SCc2ccccc2C#N)n1	-12.7%
Cc1ccc(N(Cc2cc(=O)[nH]c3ccccc23)C(=O)CCl)cc1	-99.5% (active)
COc1ccc(CCNC(=O)c2c(C)nn(-c3ccccc3)c2Cl)cc1	-6.31%
CN1OC[C@@H]2CN(S(=O)(=O)c3cccc4ccccc34)[C@H](c3ccc(N4CCCCC4)cc3)C[C@@H]21	-6.93%
Cc1ccc(S(=O)(=O)N2CCC(C(=O)NCCC3=CCCCC3)CC2)cc1C	-2.64%
CSCCC(NC(=O)C1CCC(C)CC1)C(=O)NCc1ccco1 (stereo not given)	-25.5%
O=C1/C(=C/c2cccs2)CCc2ccccc21	-13.1%
O=C(Cc1ccc(Br)cc1)NCCc1ccccc1	-1.81%
CCN(CC)C(=O)c1sc2nc(-c3ccccc3)ccc2c1N	-57.4% (active)

SMILES	activity change
CCN(CC)CCNC(=O)c1ccc(NC(=O)c2c(F)cccc2Cl)cc1	-73.3% (active)
Cc1cc(C(=O)OCC(=O)N2c3ccccc3NC(=O)C2(C)C)c(C)n1-c1ccccc1	-78.6% (active)
CN(C)c1nc(=Nc2cccc(Cl)c2)ss1	-9.51%
CCOC(=O)c1c(-c2ccccc2)oc2cc(Br)c(O)cc12	0%
Cc1ccc(-c2ccc(CN3C(C)C(=O)N(Cc4cn(CCC5OCCCO5)nn4)CCS3(=O)=O)cc2)cc1 (stereo not given)	-2.45%
Cc1ccc(S(=O)(=O)NCCC(=O)NC2CCN(Cc3ccccc3)CC2)cc1	-11.3%
CS(=O)(=O)c1sc(C(=O)NC(=S)Nc2ccc(OC(F)(F)F)cc2)c2c1C=CCC2	21.9%
CC1C=CCC2C(=O)N(c3cccc(C(=O)N4CCCCCC4)c3)C(=O)C12 (stereo not given)	23.7%
N#Cc1cc([N+](=O)[O-])ccc1NCC1CCCO1 (stereo not given)	16.2%
CCOc1ccc(/C=C(/C#N)c2nnc(N3CCOCC3)n2-c2ccccc2)cc1OC	-13.1%
CCCNC(=O)C1(C)CCN(C(=O)c2ccc(F)cc2Cl)C1 (stereo not given)	16.4%
Cc1c(O)c(C)c2c(c1O)C(=O)C[C@@H](c1ccccc1)O2	40.2%
CCOC(=O)CSc1nccc(N(C)C)c1C#N	-70.3% (active)
CN(C)C(CNC(=O)c1cccc(S(=O)(=O)N2CCc3ccccc3C2)c1)c1ccccc1 (stereo not given)	-16.7%
ClC1(Cl)CC1CSc1ncn[nH]1 (stereo not given)	-1.77%
CNc1cc(-c2c(OC)cccc2OC)ncn1	22.1%
CN1CCN(CCC(=O)N/N=C/C=C2\N(C)c3ccccc3C2(C)C)CC1	10.2%
Cc1cccc(NC(=S)Nc2ccc(Cl)c(Cl)c2)c1	-89.5% (active)
CC(C)Sc1nc(N)nc2c1ncn2C1OC(CO)C(O)C1O (stereo not given)	16%
CS/C(=C\[N+](=O)[O-])Nc1ccc(C)cc1	-131% (active)
O=S1(=O)CC(N2CCN(CCO)CC2)CN1Cc1cn(Cc2ccc(Cl)cc2)nn1 (stereo not given)	0%
Cc1nc(N2CCN(c3ccccn3)CC2)c2c(C)c(C(=O)Nc3ccc(F)c(Cl)c3)sc2n1	-58.3% (active)
Cc1onc(-c2c(F)cccc2Cl)c1C(=O)Nc1cccc(S(=O)(=O)N2CCCCC2)c1	-19.9%

SMILES	activity change
O=C(O)CC1=C(Nc2ccccc2)C(=O)N(c2ccccc2)C1c1ccc(Cl)cc1 (stereo not given)	0%
COC(=O)c1ccc2nc(-c3ccc(Cl)cc3)c(Cc3cccc(F)c3)n2c1	58.6%
CN(CC(=O)NCc1ccncc1)S(=O)(=O)c1ccc(Br)cc1	11.2%
COc1ccc(C(C#N)=C2C=CC(=NO)c3ccccc32)cc1	-24.6%
CC(=O)c1ccc(-c2cnc3c(NC=O)cc(-c4cccc(NS(C)(=O)=O)c4)cn23)cc1	-68.2% (active)
CCC1OC(C2CC2)CC2=C1C(=O)OC(C)(C)O2 (stereo not given)	29.6%
CN(C)c1cccc(NC(=O)c2ccc(-c3ccc(F)c(F)c3)c3ccoc23)c1	-82.3% (active)
Oc1ccccc1-c1cc(-c2ccc(Cl)cc2)n[nH]1	-71.3% (active)
O=C(Nc1cccc(Br)c1)c1ccc2snnc2c1	-14.1%
COc1cccc(Nc2nc(N)c([N+](=O)[O-])c(NCc3ccco3)n2)c1	-69.4% (active)
CCCN1CCN(CCCNC(=O)CN2C(=O)COc3ccccc32)CC1	5.04%
Cc1cc(C=O)c(C)n1-c1ccc(NC2CCCCC2)c([N+](=O)[O-])c1	-93.9% (active)
COc1ccc(Nc2cc(Sc3ccc(OC)cc3)ncn2)cc1	-73.2% (active)
COc1ccc2c(c1)CCCO[C@]21O[C@H](CCO)C[C@H](O)[C@H]1O	24.3%
Cc1cc(C(=O)CCl)c(C)n1CC1COc2ccccc2O1 (stereo not given)	-68.9% (active)
CCCc1cc(=O)[nH]c(SCC(=O)N2CCN(S(=O)(=O)c3ccc(C)cc3C)CC2)n1	0%
Nc1ncnc2c1ncn2[C@@H]1O[C@H](C(=O)NCC(F)(F)F)[C@@H](O)[C@H]1O	-18.1%
COc1ccccc1CNC(=O)C1CCN(S(=O)(=O)c2ccc3c(c2)CC(C)N3C(=O)C2CC2)CC1 (stereo not given)	-26%
Clc1cccc(Cc2c(-c3cccc(Cl)c3)nc3ccc(Cl)cn23)c1	64.9%
Cc1ccc([C@H]2N[C@]3(CCCN(Cc4ccccc4)C3=O)[C@H]3C(=O)N(Cc4ccccc4)C(=O)[C@@H]23)cc1	19.2%
Cc1ccc(-c2cc(C(=O)NC3CCN(Cc4ccccc4)CC3)c3ccccc3n2)cc1	-4.22%
O=C(CSc1ncn[nH]1)Nc1ccnc2ccccc12	11%
Cc1cc(OCCCC(=O)Nc2cc(S(=O)(=O)N3CCOCC3)ccc2N2CCOCC2)ccc1Cl	-1.02%

SMILES	activity change
CC(NC(=O)COC(=O)Cn1cc(C(F)(F)F)ccc1=O)c1ccccc1 (stereo not given)	-0.662%
CCCCC(=O)N(C)c1c(CC)nc2c(OCc3ccc(S(C)(=O)=O)cc3)cccn12	28.1%
Cc1ccc(NS(=O)(=O)c2ccc(C(=O)NCCCN3CCOCC3)cc2)cc1	6.14%
CCCC/C(C)=N/NC(=O)NC1CCCCC1	14.3%
Cn1c(NN)nc2sc3c(c2c1=O)CCC3	26.1%
CC(C)CC1C(=O)N(Cc2cn(Cc3ccco3)nn2)CCS(=O)(=O)N1Cc1ccc(-c2ccc(Cl)c(Cl)c2)cc1 (stereo not given)	-82.3% (active)
COCCNC(=O)C(c1ccc(C)o1)N(Cc1cccs1)C(=O)c1snc(C(N)=O)c1N (stereo not given)	18.9%
O=C(NC(=O)c1cc(OCC(F)(F)F)ccc1OCC(F)(F)F)Nc1ccccc1	-63.5% (active)
COc1cc(CC(=O)NCc2cccs2)cc(OC)c1OC	0%
Cc1ccc(C(=O)OCC(=O)NC2CCCCCCC2)cc1C	8.07%
CC(=O)Oc1ccc(Cn2c(C)c(C(=O)NCc3ccc(C#N)cc3)sc2=O)cc1	8.83%
COc1ccc(NS(=O)(=O)c2ccc(N3CCOCC3)c(NC(=O)/C=C/C(=O)O)c2)cc1	12.3%
COc1ccc(S(=O)(=O)N2CCC(C(=O)NCCC(=O)NCCc3cccc(F)c3)CC2)cc1	-8.46%
CCN1CCN(C(=O)CSc2ccc(C)cc2)CC1	-5.59%
COc1ccc(C(=O)NCC(=O)N/N=C/c2cccnc2)cc1	16.9%
COC(=O)[C@]12CCCCC=C1N(Cc1ccc3c(c1)OCO3)C(=O)[C@H](CC(=O)N1CCOCC1)C2	-18.3%
Cc1cc(Br)ccc1NC(=O)c1sc2ncn(CC(=O)N3CCN(c4ccccn4)CC3)c(=O)c2c1C	28.3%
Cc1cc(Nc2ccc(C)c(C)c2)n2ncnc2n1	3.66%
CCOc1ccc(-n2c(N)c(C(=O)NCC3CCCO3)sc2=S)cc1 (stereo not given)	-28.6%
COCCCN(C(=S)Nc1c(C)cc(C)cc1C)C(C)c1ccncc1 (stereo not given)	0%
CN(CC(=O)Nc1c(Cl)cccc1Cl)C(=O)CNC(=O)C1CCCCC1	inactive
